The assay concerns astro (control astrocytes). In words: Drug repurposing screens with cells derived from glioblastoma tumor samples (AID 1345199). Further: nearly all actives have a fitted effect of over 40% in size. The settings on record: viability, ATP luminescence, 48 h; series mostly up to 45.9 µM. An outline of the steps: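 Primary testing used CD133+ neurospheres from four GBM patients, seven concentrations, 48 h exposure and ATP-based viability; confirmation added three slower-growing patient lines.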

Inconclusive results are not listed. Entries that show only a call come without a potency. Activity calls are given as the source filed them. The call rests on the fitted dose curve; in most records, active means well fitted inhibition curve with a large enough effect; inconclusive means small, poorly fitted or top-dose-only effect; inactive means flat fitted curve, though single readings scatter.
Potency means the concentration at half of the fitted maximal effect.

As for `O=C(O)c1cccc(-c2noc(-c3ccccc3F)n2)c1`, the Potency was 2.51 µM (active).

For the compound `Cc1cc(=O)c2c(O)c3c(O)cc(=O)c4c3c3c(cc(O)c1c23)C(C)(C)C=4O`, the Potency is 2.51 µM (active).

`CCCCCCCCCCCCCCCCCCCCCCO`: the Potency result was “inactive”.

Consider `C[C@H](Cn1cnc2c(N)ncnc21)OCP(=O)(O)O`, for which the Potency result is “inactive”.

With `O=C(NC(Cc1cc(=O)[nH]c2ccccc12)C(=O)O)c1ccc(Cl)cc1` (stereo not drawn), the Potency entry was “inactive”.

Regarding `Cc1nc2n(c(=O)c1CCN1CCC(c3noc4cc(F)ccc34)CC1)CCCC2`, the Potency result was “inactive”.

With `CC1=C(C)C(=O)C(C(CCCCCC(=O)O)c2ccccc2)=C(C)C1=O` (stereo not drawn), the Potency entry was “inactive”.

As to `CC(C)[C@H](N)C(=O)OCCOCn1cnc2c(=O)[nH]c(N)nc21`, the Potency entry was “inactive”.

Take `COc1cc(C(C)=O)ccc1OCCCN1CCC(c2noc3cc(F)ccc23)CC1`: the Potency entry was “inactive”.

As for `Cc1cc(=O)oc2cc(O)ccc12`, the Potency entry is “inactive”.

As to `Cc1ccc(S(=O)(=O)NC(=O)NN2CC3CCCC3C2)cc1` (stereo not drawn), the Potency entry is “inactive”.

As for `O=C(O)CCNC(=O)c1ccc(N=Nc2ccc(O)c(C(=O)O)c2)cc1`, the Potency result is “inactive”.

On to `Nc1cc(C(Cl)=C(Cl)Cl)c(S(N)(=O)=O)cc1S(N)(=O)=O`, for which the Potency entry is “inactive”.

`CCN(CCO)CCCC(C)Nc1ccnc2cc(Cl)ccc12` (stereo not drawn): the Potency entry was “inactive”.

Turning to `Cn1c(NCCN(CCO)CCCc2ccc([N+](=O)[O-])cc2)cc(=O)n(C)c1=O`, the Potency result was “inactive”.

On to `CC1Cc2ccccc2N1NC(=O)c1ccc(Cl)c(S(N)(=O)=O)c1` (stereo not drawn), for which the Potency result was “inactive”.

`N=C(N=C(N)N)N1CCOCC1`: the Potency result was “inactive”.

Take `N=C(N)c1ccc2cc(OC(=O)c3ccc(N=C(N)N)cc3)ccc2c1`: the Potency result is “inactive”.

(Values after PubChem BioAssay (NCATS).)
